About 83,000 compounds went through this panel and 20% of them were active in at least one assay; those are over-represented in the sample as a whole.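 Treatment: one concentration, 48 hours, 96-well format. Scoring: percent growth, with anything below 10 considered active.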 Unmarked numbers belong to inactive results.
These compounds were tested on SK-MEL-5 melanoma (assay: NCI-60 one-dose screen, 48 h (100 = growth as untreated, 0 = no growth, -100 = all killed)). Conditions: 10 µM unless noted.
`S=c1nc(-c2ccccn2)c(-c2ccccn2)n[nH]1` gave a growth of 108%. With `O=C(O)c1ccc(OCc2ccccc2)cc1` the growth was 96.2%. `CCC(=O)Oc1c(C)cc(O)c2ccccc12` showed a growth of 82%. For `Cc1nc(O)cc(=O)[nH]1`, the growth was 109%. `CC(=O)NNC(=S)/N=C\C(C(=O)c1ccccc1)=C(/O)c1ccccc1` was tested, and the growth was 101%. In the case of `OCC(O)COc1ccc(Cl)cc1Cl` (configuration not stated), the growth is reported as 109%. With `ClCc1cccc2c(CCl)cccc12` the growth was 77.6%. Work on `COc1c(CNC(=O)CCl)cc2[nH]c(C)cc2c1CNC(=O)CCl` yielded a growth of 44.1%. `CC(=O)Nc1ccc(/C=C2\SC(=S)N(/C=C(\C(C)=O)C(N)=O)C2=O)cc1` was tested, and the growth was 88.7%. Compound `CC(CO)(CO)C(=O)O` has a growth of 97.3%. In the case of `COC(=O)c1ccc([N+](=O)[O-])c(C)c1`, the growth is reported as 109%. Work on `CC(C)c1ncc([N+](=O)[O-])n1C` yielded a growth of 114%. `CC(=O)c1cccc(NS(=O)(=O)c2ccc(C)cc2)c1` was tested, and the growth was 60.2%. In the case of `Clc1ccc(-c2noc(/C=C\c3ccccc3)n2)cc1`, the growth is reported as 97.6%. Compound `OC1Cc2ccccc2C1` has a growth of 101%. For `CC(=O)Nc1ccc(O)c(C)c1`, the growth was 100%. With `Oc1ccc(N=Cc2ccc(OCc3ccccc3)cc2)cc1` the growth was 92.2%. With `CCCCNC(=O)c1ccc(OCC)cc1` the growth was 103%. In the case of `CSc1nc2[nH]ncc2c(=O)[nH]1`, the growth is reported as 92.8%. `Cc1ccc2nc(-c3ccc(N=Cc4ccccc4O)cc3)sc2c1` was tested, and the growth was 109%. `O=C(CCCl)OCCOc1ccccc1` showed a growth of 108%. For `CCC1CCC(C)NC1` (configuration not stated), the growth was 98.9%. `COc1cc(C(=O)N2CCN(c3ccccc3)CC2)c2ccccc2n1` gave a growth of 16.8%. Compound `NNc1ncnc2nc[nH]c12` has a growth of 71.9%. Work on `FC(F)(F)c1cc(NC2=NCCN=C(Nc3cc(C(F)(F)F)cc(C(F)(F)F)c3)SS2)cc(C(F)(F)F)c1` yielded a growth of 50.2%. `Nc1ncnc(Nc2ccccc2)n1` showed a growth of 104%. In the case of `c1ccc2[nH]c(Cc3nc4ccccc4[nH]3)nc2c1`, the growth is reported as 104%. `CC(C)(N)CO[C@H]1C[C@H]2CC[C@@]1(C)C2(C)C` showed a growth of 86.1%. For `Nc1ncc([N+](=O)[O-])cn1`, the growth was 94.6%. In the case of `Cc1cc(CC(=O)NCCO)n(CCO)c(=O)c1`, the growth is reported as 104%. Compound `NNC(=O)N/N=C1\C(=O)N(c2nccs2)C(=O)C(=O)C1c1nc2ccccc2s1` (configuration not stated) has a growth of 96.5%. Compound `Nc1nc(Cl)cc(Cl)n1` has a growth of 98.8%. With `CC(=O)c1cccc(O)c1` the growth was 100%. `O=c1n(CC2CO2)c(=O)n(CC2CO2)n1CC1CO1` (configuration not stated) was tested, and the growth was 67.1%. With `O=C(O)c1c[nH]c2ccccc2c1=O` the growth was 101%. `CC1(C)CCC(C)(C)NC(=S)N1` gave a growth of 105%. In the case of `NC(=O)OCCO`, the growth is reported as 95.4%.

Reference: PubChem BioAssay (NCI)
